ChEMBL document CHEMBL3433997, “St. Jude Leishmania screening dataset” (2016)

Tests used:
Format in all cases: functional
[1] = molecular target: Solute carrier family 2, facilitated glucose transporter member 1 (Homo sapiens) (UniProt P11166); experiment: ST_JUDE_LEISH: Cytotoxicity at 2uM final concentration against transgenic Leishmania Mexicana promastigotes LmGLUT1 that are glucose transport deficient and complemented with the human glucose transporter GLUT1. Activity is measured by DNA content using SYBR green in vitro
Solute carrier family 2, facilitated glucose transporter member 1 (Homo sapiens), sequence (P11166 whole entry): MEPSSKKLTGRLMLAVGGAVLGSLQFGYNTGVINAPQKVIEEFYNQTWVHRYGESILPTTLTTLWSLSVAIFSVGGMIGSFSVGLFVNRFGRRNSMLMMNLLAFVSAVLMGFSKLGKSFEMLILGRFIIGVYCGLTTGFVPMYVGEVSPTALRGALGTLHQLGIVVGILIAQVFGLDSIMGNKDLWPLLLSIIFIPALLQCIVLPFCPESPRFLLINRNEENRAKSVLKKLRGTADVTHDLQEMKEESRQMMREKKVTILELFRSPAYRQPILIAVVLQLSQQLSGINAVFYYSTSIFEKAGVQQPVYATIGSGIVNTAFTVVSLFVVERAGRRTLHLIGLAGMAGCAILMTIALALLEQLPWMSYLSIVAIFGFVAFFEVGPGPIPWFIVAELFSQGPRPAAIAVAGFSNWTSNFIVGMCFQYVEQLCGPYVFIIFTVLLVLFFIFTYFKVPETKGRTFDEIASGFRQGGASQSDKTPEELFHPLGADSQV

[2] = molecular target: Hexose transporter 1 (Plasmodium falciparum) (UniProt O97467); experiment: ST_JUDE_LEISH: Cytotoxicity at 2uM final concentration against transgenic Leishmania Mexicana promastigotes LmPfHT that are glucose transport deficient and complemented with the Plasmodium falciparum hexose transporter. Activity is measured by DNA content using SYBR green in vitro
[3] = molecular target: Glucose transporter (Leishmania mexicana) (UniProt O61059); experiment: ST_JUDE_LEISH: Cytotoxicity at 2uM final concentration against transgenic Leishmania Mexicana promastigotes LmGT2 that are glucose transport deficient and complemented with the L. Mexicana glucose transporter 2. Activity is measured by DNA content using SYBR green in vitro

Row | Compound | inhibition [1] [%] | inhibition [2] [%] | inhibition [3] [%]
1 | c1ccc2[nH]c(Nc3ccc(Nc4nc5ccccc5[nH]4)cc3)nc2c1 | 0.45 | 0.37 | 0.51
2 | COc1ccc2nccc([C@@H](O)CN3CCC(NC(=O)c4nc(Cl)c(Cl)c(N)c4Cl)CC3)c2c1 | -0.09 | -0.22 | 1.55
3 | CN1CCC(C(=O)Nc2ccc(-c3ccc(-c4nc5cc(C(F)(F)F)ccc5[nH]4)s3)cc2)CC1 | -0.08 | 0.49 | -0.16
4 | O=c1cc(NCCCCNCc2cccc(Br)c2)[nH]c2ccccc12 | 5.23 | 5.07 | 3.39
5 | Cc1nc2ccc(-c3nc4cc(N)ccc4[nH]3)cc2[nH]1 | -2.46 | 10 | 1.44
6 | CCC(=O)c1c(C)n(-c2ncnc3c2nc(C)n3-c2ccc(C)cc2C)c2ccccc12 | 4.6 | 1.9 | 3.62
7 | O=C(NCCc1ccc(O)cc1)n1c2ccccc2c2ccccc21 | 2.7 | 4.05 | 1.38
8 | CC(C)(C)CC(C)(C)c1ccc(O)c(C(=O)Nc2ccc([N+](=O)[O-])cc2)c1 | 1.13 | 1.55 | 0.23
9 | COc1ccc(-c2ccc(CNC3Cc4ccccc4C3)cc2)cc1S(=O)(=O)NCCN1CCCC1 | 1.48 | 3.39 | -0.28
10 | Cc1[nH]c(C)c(-c2ccc(-c3ccccc3C(F)(F)F)nc2)c(=O)c1Br | 2.64 | 3.67 | 0.55
11 | CC(CNC(=O)C(c1cc2ccccc2o1)N1CCN(C(c2ccccc2)c2ccccc2)CC1)c1ccccc1 (stereo unspecified) | 3.49 | 3.31 | 3.92
12 | O=C(NC1CCN(Cc2ccc(F)cc2)CC1)c1ccc(-c2cccc(C(F)(F)F)c2)s1 | 9.61 | 9.88 | 1.44
